Results from ChEMBL document CHEMBL4808148, “HDAC6 screening dataset using tau-based substrate in an enzymatic assay yields selective inhibitors and activators” (2021).
Where “and” joins values, the source holds several entries; their conditions need not be identical. Equal entries are not always repeated. Out of some 5,600 compounds screened, about 390 (7%) showed an effect of 50% or more. The entries come from a sample that favours strong results as a whole.

Molecular target: T1, Protein deacetylase HDAC6 (Homo sapiens) (UniProt Q9UBN7)
T1 sequence (whole entry): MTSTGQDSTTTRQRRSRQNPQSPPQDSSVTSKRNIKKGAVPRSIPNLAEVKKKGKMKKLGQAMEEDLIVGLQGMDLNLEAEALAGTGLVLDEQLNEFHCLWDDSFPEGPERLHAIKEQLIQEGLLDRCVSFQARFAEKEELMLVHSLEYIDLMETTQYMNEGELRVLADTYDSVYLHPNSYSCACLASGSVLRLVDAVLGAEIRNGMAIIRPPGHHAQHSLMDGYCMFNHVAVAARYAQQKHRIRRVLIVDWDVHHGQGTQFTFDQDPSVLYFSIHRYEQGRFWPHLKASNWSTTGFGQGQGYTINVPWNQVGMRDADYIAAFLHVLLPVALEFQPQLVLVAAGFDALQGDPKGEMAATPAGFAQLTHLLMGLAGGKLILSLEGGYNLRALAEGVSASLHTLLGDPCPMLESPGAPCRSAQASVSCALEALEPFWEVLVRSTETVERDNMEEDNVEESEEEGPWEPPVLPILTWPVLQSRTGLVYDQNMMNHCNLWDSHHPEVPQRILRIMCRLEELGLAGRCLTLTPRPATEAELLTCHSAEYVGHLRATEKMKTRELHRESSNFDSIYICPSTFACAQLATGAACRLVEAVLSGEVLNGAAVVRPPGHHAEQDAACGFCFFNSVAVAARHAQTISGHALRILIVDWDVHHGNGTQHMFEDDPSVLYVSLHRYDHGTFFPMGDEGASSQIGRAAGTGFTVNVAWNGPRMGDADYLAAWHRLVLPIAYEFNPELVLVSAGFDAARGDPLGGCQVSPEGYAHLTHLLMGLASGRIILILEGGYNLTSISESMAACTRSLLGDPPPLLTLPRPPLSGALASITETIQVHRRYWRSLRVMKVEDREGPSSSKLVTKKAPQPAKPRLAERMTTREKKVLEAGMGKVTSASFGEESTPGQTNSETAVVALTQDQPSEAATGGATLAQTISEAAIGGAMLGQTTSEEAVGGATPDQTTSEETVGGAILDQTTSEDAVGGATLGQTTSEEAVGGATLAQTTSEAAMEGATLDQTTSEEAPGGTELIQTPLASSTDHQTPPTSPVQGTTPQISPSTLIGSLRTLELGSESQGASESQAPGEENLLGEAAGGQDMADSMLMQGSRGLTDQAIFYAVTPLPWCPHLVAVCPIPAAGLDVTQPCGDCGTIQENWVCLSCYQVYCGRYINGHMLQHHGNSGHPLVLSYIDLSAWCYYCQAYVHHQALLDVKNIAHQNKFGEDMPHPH
Conditions: at 10 µM

SMILES | inhibition
CC(C)=CCC/C(C)=C/CC/C(C)=C/CSc1ccccc1C(N)=O | -0.26%
O=c1c(-c2ccc(O)cc2)coc2cc(O)cc(O)c12 | 112%
CCC/C=C1\OC(=O)C2=C1CCC=C2 | 39.5%
C[C@@H]1CCO[C@H]2Cn3cc(C(=O)NCc4ccc(F)cc4F)c(=O)c(O)c3C(=O)N12 | -3.66%
CCNC(=O)/C=C/c1cccc(Br)c1 | 54.9%
CC1(C)CCC(C)(C)c2cc(NC(=O)c3ccc(C(=O)O)cc3)ccc21 | 17.1%
CCCCn1ccc(N2CCC(c3ccccc3)CC2)c(Cl)c1=O | 59.9%
C=C1/C(=C\C=C2/CCC[C@]3(C)[C@@H]([C@H](C)/C=C/[C@@H](O)C4CC4)CC[C@@H]23)C[C@@H](O)C[C@@H]1O | 1.78%
O=C(O)c1ccccc1 | -0.18%
O[C@H]1[C@H](O)[C@@H](O)[C@H](O)[C@@H](O)[C@H]1O | 22.8%
COc1ccc(CNC(=O)c2sc3nc(C)cc(C)c3c2N)cc1 | 2.68%
Nc1nc(OCC2CCCCC2)c2nc[nH]c2n1 | 33.5%
COC(=O)CC1CC(c2ccc(O)cc2)=NO1 (stereo not drawn) | 96.7%
NS(=O)(=O)c1cc(C(=O)O)cc(N2CCCC2)c1Oc1ccccc1 | 1.91%
CCCc1cc(C)[nH]c(=O)c1CNC(=O)c1cc(-c2ccc(N3CCN(C(C)C)CC3)nc2)cc2c1cnn2C(C)C | 8.48%
Cc1cc(N2CCCCC2)nc2ccccc12 | 12.2%
CNCc1ccc(C)c(NC(=O)c2ccc(Nc3nc(-c4ccccc4)c4ccccc4n3)cc2)c1 | -7.66%
O=C(O)c1ccc2nc(-c3cc(Cl)cc(Cl)c3)oc2c1 | 76.5%
Oc1nc(O)c2nc(O)[nH]c2n1 | 12.1%
CC(=O)OCC(=O)[C@@]1(O)[C@@H](C)C[C@H]2[C@@H]3CCC4=CC(=O)C=C[C@]4(C)[C@@]3(F)[C@@H](O)C[C@@]21C | 8.96%
N[C@H]1C[C@@H]1c1ccc(-c2cccc(O)c2)cc1 | 77.4%
c1cn2cc(-c3ccc4cn[nH]c4c3)nc(Nc3ccc(N4CCOCC4)cc3)c2n1 | 20.2%
CC[C@@]1(O)C(=O)OCc2c1cc1n(c2=O)Cc2cc3c([N+](=O)[O-])cccc3nc2-1 | 11.9%
Nc1ccc(C(=O)NCC(=O)O)cc1 | 6.74%
NC(N)=O | 5.48%
CC(=O)OCC(=O)[C@@]1(O)CC[C@H]2[C@@H]3CCC4=CC(=O)C=C[C@]4(C)[C@@]3(F)[C@@H](O)C[C@@]21C | 39.3%

SMILES | inhibition
CC1=C(/C=C/C(C)=C/C=C/C(C)=C/C=C/C=C(C)/C=C/C=C(C)/C=C/C2=C(C)C(=O)[C@@H](O)CC2(C)C)C(C)(C)C[C@H](O)C1=O | 10.4%
CN(C)CCCN1c2ccccc2CCc2ccc(Cl)cc21 | 7.48%
COc1ccc(Cl)c(Nc2ncnc3cc(OCC4CCN(C)CC4)c(OC)cc23)c1 | 6.69%
Nc1nc2c(ccc3ccccc32)s1 | 67.3%
CC[N+](CC)(CC)CCOc1ccc(/C=C/c2ccccc2)cc1 | -4.16%
Cn1cnc([N+](=O)[O-])c1Sc1ncnc2[nH]cnc12 | 12.8%
C#C[C@]1(OC(C)=O)CC[C@H]2[C@@H]3CCC4=C/C(=N/O)CC[C@@H]4[C@H]3CC[C@@]21CC | 102%
Cc1noc(-c2ccc(-c3ccc(CC(=O)O)cc3)cc2)c1NC(=O)O[C@H](C)c1ccccc1 | 15.4%
Nc1nccc2c1ncn2[C@@H]1O[C@H](CO)C(O)C1O (stereo partly drawn) | 11%
CN1CCN(CCc2ccc(Cl)c(Cl)c2)CC1 | 0.9%
N#Cc1cccc(C(=O)Nc2cc(-c3ccccc3)nn2-c2ccccc2)c1 | 70%
O=C1C[C@@H](c2ccccc2)Oc2cc(O)cc(O)c21 | 50.7%
Cc1cc(C)c(S(=O)(=O)Nc2cccc(C(F)(F)F)c2)c(C)c1 | 97.6%
Nc1ccc(F)cc1NC(=O)c1ccc(CNC(=O)/C=C/c2cccnc2)cc1 | -6.65%
O=C(Nc1cccc(Br)c1)c1cccc(S(=O)(=O)N2CCCCCC2)c1 | 12.5%
CC(=O)Nc1cccc(O)c1 | 34.1%
CC1=NN(c2ccc(C(=O)O)cc2)C(=O)/C1=C\c1ccc(-c2cc(C)c(C)cc2[N+](=O)[O-])o1 | -7.66%
CCC(=O)c1ccc(O)cc1 | 7.92%
CCOC(=O)COc1ccc2c(=O)cc(-c3ccccc3)oc2c1 | 46.4%
COc1ccc(CNC(=O)c2cc(-c3cncc(C)c3)ncc2-c2nccs2)nc1OC | 8.47%
O=C1c2ccc(Nc3ccc(F)cc3F)cc2CCc2ccc(OC[C@H](O)CO)cc21 | 24.2%
O=C1N=C(NCc2cccs2)S/C1=C\c1ccc2ncccc2c1 | 68.2%
CN1CCN(c2ccc(-c3cccc(CN4CCOCC4)c3)cc2NC(=O)c2c[nH]c(=O)cc2C(F)(F)F)CC1 | 19.4%
O=C(O)C(O)Cc1ccc(O)c(O)c1 (stereo not drawn) | 15.4%
Cc1nn(C)c2c1C(c1ccc(C(F)(F)F)cc1)C(C#N)=C(N)O2 (stereo not drawn) | 27.3%
Cc1nc(Nc2ncc(C(=O)Nc3c(C)cccc3Cl)s2)cc(N2CCN(CCO)CC2)n1 | 21.2%

SMILES | inhibition
NC(=O)N/N=C/c1ccc([N+](=O)[O-])o1 | -5.79%
CCc1c(-c2ccccc2)c(-c2ccccc2)nn1-c1ccccc1-c1cccc(OCC(=O)O)c1 | 10.2%
COC(c1ccccc1)(c1ccccc1)[C@H](Oc1nc(C)cc(C)n1)C(=O)O | -8.71%
CNc1cc2c(Nc3cccc(Br)c3)ncnc2cn1 | 9.09%
CC(C)(C)c1ccc(CN(Cc2cccc(OCC(=O)O)c2)S(=O)(=O)c2cccnc2)cc1 | 3.1%
O=C1C(Cl)=C(NCCN2CCOCC2)C(=O)c2ncccc21 | -2.93%
O=C(O)c1cc2ccccc2s1 | 36%
C[C@@H](CN1CCC(n2c(=O)[nH]c3cc(Cl)ccc32)CC1)NC(=O)c1ccc2ccccc2c1 | 8.37%
CCCC(=O)Nc1cccc(NC(=O)c2ccccc2Br)c1 | 21%
OC[C@H]1O[C@@H]2O[C@H]3[C@H](O)[C@@H](O)[C@@H](O[C@H]4[C@H](O)[C@@H](O)[C@@H](O[C@H]5[C@H](O)[C@@H](O)[C@@H](O[C@H]6[C@H](O)[C@@H](O)[C@@H](O[C@H]7[C@H](O)[C@@H](O)[C@@H](O[C@H]8[C@H](O)[C@@H](O)[C@@H](O[C@H]1[C@H](O)[C@H]2O)O[C@@H]8CO)O[C@@H]7CO)O[C@@H]6CO)O[C@@H]5CO)O[C@@H]4CO)O[C@@H]3CO | -4.02%
O=C(CCCCCCNC(=O)c1cnc(N(c2ccccc2)c2ccccc2)nc1)NO | 101%
C[C@H]1[C@H](C)CC[C@]2(C(=O)O)CC[C@]3(C)C(=CC[C@@H]4[C@@]5(C)C[C@@H](O)[C@H](O)C(C)(C)[C@@H]5CC[C@]43C)[C@H]12 | -2.75%
CC(=O)Oc1ccccc1C(=O)Nc1ccccc1 | 87.4%
NC1(c2ccc(-c3nc4ccn5c(=O)[nH]nc5c4cc3-c3ccccc3)cc2)CCC1 | 12.5%
CCC(=O)NC1Cc2ccccc2C(c2ccccc2)C1 (stereo not drawn) | 0.79%
CCC(=N\O)/C(C)=C/c1ccc(F)cc1 | 47.7%
O=C(NCC(=O)N1CCCC1)Nc1ccc2cnccc2c1 | -7.55%
O=C1OC2(c3cc(I)c(O)c(I)c3Oc3c2cc(I)c(O)c3I)c2c(Cl)c(Cl)c(Cl)c(Cl)c21 | 69.2% and 74.6%
CCOC(=O)c1c(C)n(C)c2ccc(O)cc12 | 60.5%
Cc1c(C)c2c(c(C)c1O)CCC(C)(C)O2 | 20.7%
O=C(OCCOCCO)c1ccccc1Nc1cccc(C(F)(F)F)c1 | 46.4%
CN(C)C(=N)NCCC[C@H](N)C(=O)O | 23.2%
CN[C@H](C(=O)N[C@H](C(=O)N(C)[C@H](/C=C(\C)C(=O)O)C(C)C)C(C)(C)C)C(C)(C)c1ccccc1 | -3.5%
COc1cc(/C=C/c2ccc(OC)cc2OC)cc(OC)c1 | 86.2%
NC(=O)[C@H]1CCS[C@@H]2C[C@]3(CCCN3C(=O)Cc3ccc(NC(=O)COc4ccc(Cl)cc4Cl)cc3)C(=O)N12 | 3.16%
Oc1cc(O)cc(/C=C/c2ccc(O)c(O)c2)c1 | 85.2%

SMILES | inhibition
O=C(O)Cc1cccc2c(=O)cc(-c3ccccc3)oc12 | 23.3%
O=C(Nc1ccc(N2CCC(C(=O)N3CCOCC3)CC2)cc1)c1cnc(Oc2ccccc2)nc1 | 3.27%
O=C(/C=C/c1cccnc1)NCCCCC1CCN(C(=O)c2ccccc2)CC1 | -0.26%
O=C1CC2(CCCC2)CC(=O)N1CCCCNCC1COc2ccccc2O1 (stereo not drawn) | 18.1%
CCCCCCOc1ccccc1C(N)=O | 93.3%
COc1cccc(-c2ccc(NC(=O)C3=C(C(=O)O)CCC3)c(F)c2)c1 | 43.2%
Cc1c(CC(C)(C)C(=O)O)n(Cc2ccc(Cl)cc2)c2ccc(F)cc12 | 3.54%
O=C(O)c1ccc(/C=C2/SC(=S)N(c3cccc(C(F)(F)F)c3)C2=O)cc1 | 4.63%
O=C(Nc1cc(-c2ccccc2)nn1-c1ccccc1F)c1ccc([N+](=O)[O-])cc1 | 73.6%
CNCC(=O)O | 15.9%
C[C@]12C=CC(=O)C=C1CC[C@@H]1[C@@H]2[C@@H](O)C[C@@]2(C)[C@H]1CC[C@]2(O)C(=O)CO | 1.72%
CCCn1c(=O)c2[nH]cnc2n(-c2ccc(Cl)cc2)c1=O | 20.4%
CNNCc1ccc(C(=O)NC(C)C)cc1 | 4.33%
COc1cc(/C=C2\CCC/C(=C\c3ccc(O)c(OC)c3)C2=O)ccc1O | 35.9%
C#CCN[C@@H]1CCc2ccccc21 | 54%
COc1cc(OC)c2c(=O)[nH]c(-c3cc(C)c(OCCO)c(C)c3)nc2c1 | 80.1%
Nc1sc2c(c1C(=O)c1ccc(Cl)cc1)CCCC2 | 31.2%
Cc1c(C(=O)NC2CCCCC2)sc2nc3ccc(N)cc3n12 | 49.8%
N#Cc1ccc(N(Cc2ccc(Br)cc2)n2cnnc2)cc1 | 7.87%
O=C(c1ccccc1)c1ccc2n1CCC2C(=O)O (stereo not drawn) | 66.7%
CCOC(=O)C1CSC(Cc2ccc(OCc3ccc([N+](=O)[O-])cc3)cc2)N1 (stereo not drawn) | 13.2%
COc1ccc(OC)c(CN(C(C)=O)c2cc(F)ccc2Oc2ccccc2)c1 | 1.27%
O=c1c2ccccc2nc2n1CCc1c-2[nH]c2ccccc12 | 84.3%
O=c1oc2ccccc2c(O)c1Cc1c(O)c2ccccc2oc1=O | -8.39%
CO[C@@H]1COCC[C@@H]1N[C@@H]1CC[C@@](C(=O)N2CCc3ncc(C(F)(F)F)cc3C2)(C(C)C)C1 | 41.3%
